A number with no mark means an inactive call.

The experiment is described as follows: JC-1 mitochondrial signal, unstimulated adipocytes – cell-based, JC-1 fluorescence, 3T3-L1 adipocytes, 24 h, 100 nL compound, profiling panel (AID 1168). Note: test concentration not given here. The conditions noted are these: JC-1 mitochondrial fluorescence, higher = more signal, called active from +8 up or from −8 down.
Take `COC(=O)C1(Cc2ccccc2)C=C2C(=C(C(C)C)C(=O)C2C)CN1` (stereo not given): the z-score is -1.76.

Turning to `Cc1c(NC(=O)/C(C#N)=C/C=C/c2ccccc2[N+](=O)[O-])c(=O)n(-c2ccccc2)n1C`, the z-score is -0.0694.

For `[N-]=[N+]=NCc1ccccc1C[C@@]1(C(=O)NCCN2CCOCC2)N=C(c2ccc(OCCCO)cc2)O[C@@H]1c1ccccc1N=[N+]=[N-]`, the z-score was -1.38.

Consider `C[n+]1ccc(CCCO)cc1`, for which the z-score was -0.321.

`CN1C(=O)C2C=CC(C(O)c3c(F)cccc3Cl)N(Nc3ccccc3)C2C1=O` (stereo not given): the z-score is -0.144.

As to `C=C[C@@H](C)[C@H](OC(=O)Nc1ccc(SC)cc1)c1ccc(OCCO)cc1`, the z-score is 0.396.

`CC(C)C(O)C1C=CC2C(=O)N(C)C(=O)C2N1N(c1ccccc1)c1ccccc1` (stereo not given): the z-score was -0.291.

`O=C1c2ccccc2[C@](Cc2ccccc2I)(C(=O)NCc2ccccc2)[C@H](c2ccc(CO)cc2)N1C1CCCCC1`: the z-score is -0.424.

Consider `CC(=O)n1cc(C(O)C2C=CC3C(=O)N(Cc4ccccc4)C(=O)C3N2n2cnnc2)c2ccccc21` (stereo not given), for which the z-score is -0.623.

For `COc1cc2c(cc1OC)CN(C(=O)[C@H]1[C@@H]3C(=O)O[C@@H](c4ccccc4)[C@@H](c4ccccc4)N3[C@@H](c3ccc(OCCO)cc3)[C@]13C(=O)Nc1ccc(C#CC4(O)CCCCCC4)cc13)CC2`, the z-score was 0.568.

Take `O=c1cccc(-c2ccc(C(F)(F)F)cc2)o1`: the z-score is 1.75.

Regarding `COc1ccc(C(O)C2C=CC3C(=O)N(Cc4ccccc4)C(=O)C3N2n2cnnc2)c2ccccc12` (stereo not given), the z-score was 0.895.

On to `CC(C)(C)OC(=O)CC[C@]1(C(=O)NCCN2CCOCC2)N=C(c2ccc(OCCCO)cc2)O[C@H]1c1ccccc1N=[N+]=[N-]`, for which the z-score is 1.21.

For the compound `C=CC[C@H](OC(=O)Nc1ccc(OC)cc1)c1ccc(O)c2ccccc12`, the z-score was -1.05.

For the compound `COC(=O)[C@@]1(Cc2ccc(OC)cc2)[C@H]2c3cc(C(=O)N4CCCC4)n(CCc4cc5ccccc5[nH]4)c3C[C@H]2CN1C(=O)c1ccccc1`, the z-score was -0.538.

As for `COc1ccc(CCNC(=O)[C@@]2(Sc3ccc(C)cc3)CC(=O)N(Cc3cc(C(F)(F)F)cc(C(F)(F)F)c3)[C@@H]2c2ccc(CO)cc2I)cc1`, the z-score is -0.208.

For the compound `COc1ccc(C(O)C2C=CC3C(=O)N(C)C(=O)C3N2N2CCCCC2)cc1` (stereo not given), the z-score is 0.0216.

On to `COc1ccc([Si](C)(C)[C@@H]2[C@@H](CC(=O)N3CCC[C@H]3CO)O[C@]3(C(=O)N(Cc4ccc(N5C(=O)c6cccc7cccc5c67)cc4)c4ccccc43)[C@H]2C)cc1`, for which the z-score was -0.209.

Consider `O=C1c2ccccc2[C@@]2(Cc3ccccc3N(C3CC3)C2=O)[C@H](c2ccc(CO)cc2)N1C1CCCCC1`, for which the z-score was -0.971.

Regarding `CCOC(=O)C1=CC[C@@H](c2cc(Cl)ccc2Cl)N(S(=O)(=O)c2ccc(C)cc2)[C@H]1c1ccc(OC)cc1`, the z-score was -1.

Take `CC=CC(O)C1C=CC2C(=O)N(C)C(=O)C2N1N1CCCCC1` (stereo not given): the z-score is -1.36.

For the compound `C=C(C(=O)CC[C@H](OC(C)=O)c1cccc(OCCO)c1)C(C)C`, the z-score was 0.113.

With `CC(C)C(=C=CC[C@H](O)c1ccc(OCCO)cc1)C[C@H](O)c1cc(Cl)cc(Cl)c1O`, the z-score is -0.132.

With `COc1ccc(C#Cc2ccc3c(c2)[C@]2(C(=O)N3)[C@H](C(=O)N3CCc4cc(OC)c(OC)cc4C3)[C@H]3C(=O)O[C@H](c4ccccc4)[C@H](c4ccccc4)N3[C@@H]2c2ccc(O)cc2)cc1`, the z-score was 1.72.

For the compound `CN1C(=O)[C@@]2(CCS(=O)(=O)c3ccccc3)N=C(c3ccc(OCCCO)cc3)O[C@H]2c2ccccc21`, the z-score was 0.426.

On to `CC[C@H]1C2=C3C(CC[C@H]4C(OCc5ccc(F)cc5C(F)(F)F)OC[C@](C)([C@@H]34)N(C(=O)OC(C)(C)C)C2)C2COC(=O)OCC21` (stereo not given in full), for which the z-score is -1.41.

Consider `Cc1ccc(S[C@]2(C(=O)NCc3ccccc3)CC(=O)N(C(C)C)[C@@H]2c2ccc(CO)cc2I)cc1`, for which the z-score was -0.371.

With `Cc1ccc(C(C)CC(O)C2C=CC3C(=O)N(c4ccccc4)C(=O)C3N2Nc2ccc(C(C)C)cc2)o1` (stereo not given), the z-score is -1.44.

Consider `COCCOC(=O)N1C(=O)[C@@]2(c3cc(C#Cc4ccc(OC)cc4)ccc31)[C@H](C(=O)NC[C@H](O)c1ccccc1)[C@H]1C(=O)O[C@H](c3ccccc3)[C@H](c3ccccc3)N1[C@@H]2c1ccc(O)cc1`, for which the z-score was 1.54.

As to `COCCOC(=O)N1C(=O)[C@@]2(c3cc(C#CC4(O)CCCCCC4)ccc31)[C@H](C(N)=O)[C@H]1C(=O)O[C@H](c3ccccc3)[C@H](c3ccccc3)N1[C@@H]2c1ccc(O)cc1`, the z-score was -0.62.

`CC1CC/C=C\[C@H]2OC34C=CCN(C(C)C)C(=O)[C@H]3N(CCCCCO)C(=O)[C@@H]4C2C(=O)O1` (stereo not given in full): the z-score is 0.633.

On to `CCOC(=O)C1=CC[C@@H](c2ccccc2)N(S(=O)(=O)c2ccc(C)cc2)C1`, for which the z-score was -1.07.

`CCN(CC)c1ccc(N2CC=CC34O[C@@H]5/C=C\CCC(C)OC(=O)C5[C@H]3C(=O)N(CCO)[C@@H]4C2=O)cc1` (stereo not given in full): the z-score was -0.905.

Take `C=CCOC(=O)[C@H]1[C@@H]2C(=O)O[C@@H](c3ccccc3)[C@@H](c3ccccc3)N2[C@@H](c2ccc(OCCOC(=O)[C@H]3C[C@H]4C(=O)N[C@@H](CCCC[N+](C)(C)C)C(=O)N4[C@H]3c3cccc(OCCO)c3)cc2)[C@]12C(=O)Nc1ccc(I)cc12`: the z-score is -0.124.

`O=C1C[C@@](C(=O)NCC(F)(F)F)(c2ccc([N+](=O)[O-])cc2)[C@@H](c2ccc(CO)cc2)N1C1CCCCC1`: the z-score was -1.12.
